Test results reported in PubChem BioAssay.
Activity calls are given as the source filed them.

How the values were obtained:
[1] = compounds binding Alexa647 anti-His antibody – biochemical, small-molecule microarray, 635 nm fluorescence, artefact control for SMM control protein annotation, primary screen (AID 1128); details: higher = more signal;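 also: score merges feature fluorescence with signal-to-noise for each printed compound spot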
[2] = test system: Human papillomavirus type 1a E7 protein (residues 1-88); experiment: HPV1a E7 small-molecule binders, primary screen, biochemical, small-molecule microarray, residues 1-88, 635 nm (AID 1129); details: small-molecule microarray binding, fluorescence 635 nm; higher = more signal
[3] = biological target: Focal adhesion kinase 1 (Homo sapiens) (UniProt Q05397); experiment: PTK2 protein binding on printed compound slides – biochemical, small-molecule microarray, 635/667 nm fluorescence, BSA, DTT, primary screen (AID 1130); details: 635 nm fluorescence, higher = more signal;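 also: composite of spot emission at 667 nm and signal to noise over triplicate slides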
[4] = test system: Fibrinogen (Alexa647-labelled); experiment: Alexa647-fibrinogen binding to printed small molecules – biochemical, small-molecule microarray, 635/667 nm fluorescence, artefact control for SMM control-protein annotation, profiling panel (AID 1131); details: fibrinogen-A647 binding fluorescence, higher = more signal;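 also: z-score merges 667 nm fluorescence with per-spot signal-to-noise over triplicate slides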
[5] = biological target: Follistatin (Homo sapiens) (UniProt P19883); experiment: FST protein binding to printed compounds – biochemical, small-molecule microarray, 635/667 nm fluorescence, primary screen (AID 1132); details: 635 nm fluorescence, higher = more signal
[6] = biological target: Fibroblast growth factor 2 (Homo sapiens) (UniProt P09038); experiment: basic fibroblast growth factor binding to printed compounds – biochemical, small-molecule microarray, 635/667 nm fluorescence, primary screen (AID 1133); details: FGF2, fluorescence 635/667, higher = more signal
[7] = JC-1 mitochondrial potential readout, lung cancer cells – cell-based, A549, JC-1 fluorescence, basal, 24 h, 100 nL, profiling panel (AID 1138); details: higher = more signal;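 also: A549 lung adenocarcinoma cells under basal conditions with no added stimulus; test concentration not given here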
Lefty1 = Lefty1 protein binding to printed compounds – biochemical, small-molecule microarray, 635/667 nm fluorescence, primary screen (AID 1139); details: fluorescence 635/667, higher = more signal
[8] = test system: wheat germ agglutinin (Triticum aestivum), Alexa647-labelled; experiment: Alexa647-WGA lectin binding to printed small molecules – biochemical, small-molecule microarray, 635/667 nm fluorescence, artefact control for SMM control-protein annotation, profiling panel (AID 1140); details: WGA-A647 binding, 635 nm fluorescence, higher = more signal;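 also: score merges 667 nm feature emission with signal to noise over triplicate slides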
[9] = biological target: Luciferin 4-monooxygenase (Photinus pyralis) (UniProt P08659); experiment: inhibition of purified Photinus pyralis luciferase – biochemical, luminescence, purified enzyme, 2006 set, primary screen (AID 1141); details: purified firefly luciferase, SteadyGlo luminescence, 30 min; higher = more signal, called active from +8 up or from −8 down;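 also: cell-free assay with purified firefly luciferase at 100 ng per well in PBS; test concentration not given here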
Chain of Luciferin 4-monooxygenase (Photinus pyralis) (P08659 whole entry, looked up): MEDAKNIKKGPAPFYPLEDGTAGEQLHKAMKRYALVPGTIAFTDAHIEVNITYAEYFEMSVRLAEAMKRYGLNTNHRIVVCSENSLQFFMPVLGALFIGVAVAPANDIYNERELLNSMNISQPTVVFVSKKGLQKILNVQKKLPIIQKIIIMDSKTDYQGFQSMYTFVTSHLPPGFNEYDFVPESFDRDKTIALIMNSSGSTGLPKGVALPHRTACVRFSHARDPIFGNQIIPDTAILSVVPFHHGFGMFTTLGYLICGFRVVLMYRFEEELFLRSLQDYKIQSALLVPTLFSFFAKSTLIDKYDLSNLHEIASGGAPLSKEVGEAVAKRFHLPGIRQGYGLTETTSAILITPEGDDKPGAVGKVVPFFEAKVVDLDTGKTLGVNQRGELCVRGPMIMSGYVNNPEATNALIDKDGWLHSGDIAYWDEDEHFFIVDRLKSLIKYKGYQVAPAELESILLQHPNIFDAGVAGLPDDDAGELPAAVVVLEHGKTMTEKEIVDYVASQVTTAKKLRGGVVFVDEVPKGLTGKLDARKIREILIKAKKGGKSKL

Chain of Follistatin (Homo sapiens) (P19883 whole entry, looked up): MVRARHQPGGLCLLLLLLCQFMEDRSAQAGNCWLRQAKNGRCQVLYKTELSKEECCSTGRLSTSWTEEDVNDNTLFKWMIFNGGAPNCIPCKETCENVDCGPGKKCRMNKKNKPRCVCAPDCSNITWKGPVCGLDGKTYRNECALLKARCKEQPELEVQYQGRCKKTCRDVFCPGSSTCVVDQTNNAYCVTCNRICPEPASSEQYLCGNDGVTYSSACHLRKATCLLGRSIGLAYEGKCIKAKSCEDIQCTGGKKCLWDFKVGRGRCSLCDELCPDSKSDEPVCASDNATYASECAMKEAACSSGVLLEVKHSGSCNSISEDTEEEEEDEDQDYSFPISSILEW
Chain of Fibroblast growth factor 2 (Homo sapiens) (P09038 whole entry, looked up): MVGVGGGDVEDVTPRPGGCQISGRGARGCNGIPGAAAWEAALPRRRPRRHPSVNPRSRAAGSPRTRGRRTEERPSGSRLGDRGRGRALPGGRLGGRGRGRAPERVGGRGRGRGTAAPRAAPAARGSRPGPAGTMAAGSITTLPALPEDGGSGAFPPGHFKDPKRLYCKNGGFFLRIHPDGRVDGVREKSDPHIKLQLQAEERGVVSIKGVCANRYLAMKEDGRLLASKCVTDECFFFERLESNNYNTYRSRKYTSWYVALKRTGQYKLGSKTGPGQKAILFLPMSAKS
Chain of Focal adhesion kinase 1 (Homo sapiens) (Q05397 whole entry, looked up): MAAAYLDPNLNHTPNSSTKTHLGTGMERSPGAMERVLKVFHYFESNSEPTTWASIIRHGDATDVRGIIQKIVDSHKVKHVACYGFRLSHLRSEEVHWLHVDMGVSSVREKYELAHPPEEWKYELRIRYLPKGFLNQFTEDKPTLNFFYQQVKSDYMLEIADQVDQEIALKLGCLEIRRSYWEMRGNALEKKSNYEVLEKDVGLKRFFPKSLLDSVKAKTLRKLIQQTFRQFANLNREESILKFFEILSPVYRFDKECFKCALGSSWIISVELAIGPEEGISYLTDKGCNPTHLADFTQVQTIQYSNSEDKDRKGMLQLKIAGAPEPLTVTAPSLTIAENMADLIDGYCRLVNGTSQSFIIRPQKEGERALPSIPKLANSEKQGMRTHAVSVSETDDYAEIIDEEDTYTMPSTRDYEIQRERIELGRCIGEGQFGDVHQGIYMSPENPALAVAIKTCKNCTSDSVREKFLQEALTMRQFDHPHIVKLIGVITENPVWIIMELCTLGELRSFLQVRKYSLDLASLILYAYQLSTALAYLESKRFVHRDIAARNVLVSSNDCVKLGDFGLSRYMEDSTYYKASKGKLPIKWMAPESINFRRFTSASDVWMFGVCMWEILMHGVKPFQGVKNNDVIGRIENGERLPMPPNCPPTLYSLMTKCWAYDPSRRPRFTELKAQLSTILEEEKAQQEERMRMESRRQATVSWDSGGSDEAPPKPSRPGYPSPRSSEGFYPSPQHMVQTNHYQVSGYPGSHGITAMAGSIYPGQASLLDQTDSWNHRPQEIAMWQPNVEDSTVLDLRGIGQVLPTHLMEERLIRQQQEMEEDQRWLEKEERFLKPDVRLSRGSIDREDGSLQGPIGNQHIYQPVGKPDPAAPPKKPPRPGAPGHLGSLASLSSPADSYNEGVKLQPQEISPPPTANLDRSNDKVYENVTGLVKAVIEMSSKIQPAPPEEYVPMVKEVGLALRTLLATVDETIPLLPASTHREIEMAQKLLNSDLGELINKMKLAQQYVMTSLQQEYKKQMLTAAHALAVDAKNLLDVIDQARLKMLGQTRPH

Row | Structure (SMILES) | composite z-score [1] | composite z-score [2] | composite z-score [3] | composite z-score [4] | composite z-score [5] | composite z-score [6] | z-score [7] | composite z-score (Lefty1) | composite z-score [8] | z-score [9]
1 | O=C1C2C=CC(C(O)c3cccc(O)c3)N(Nc3ccccc3F)C2C(=O)N1c1ccccc1 (stereo not given) | 0.933 | 0.137 | 0.158 | 0.327 | 0.434 | -0.214 | -0.846 | 0.474 | 0.248 | 0.883 (inactive)
2 | N[C@@H](Cc1ccccc1)Cn1cc(C2(O)CCCCC2)nn1 | 0.124 | 0.062 | 0.0655 | 0.556 | 0.0725 | -0.445 | 0.375 | 0.333 | 0.128 | -0.377 (inactive)
3 | COCCOC(=O)N1C(=O)[C@@]2(c3cc(C#CCC(C(=O)OC)C(=O)OC)ccc31)[C@H](C(=O)N1CCc3cc(OC)c(OC)cc3C1)[C@H]1C(=O)O[C@H](c3ccccc3)[C@H](c3ccccc3)N1[C@@H]2c1ccc(O)cc1 | 1.82 | 1.21 | 0.221 | 0.787 | 1.36 | 1.59 | -0.132 | 1.11 | 1.05 | 1.01 (inactive)
4 | COCCOC(=O)N1C(=O)[C@@]2(c3cc(C#CC4=CCCCC4)ccc31)[C@H](c1ccccc1OCCO)N1[C@H](c3ccccc3)[C@H](c3ccccc3)OC(=O)[C@H]1[C@@H]2C(N)=O | 1.48 | 1.17 | 0.539 | 0.83 | 1.06 | 1.36 | -1.8 | 0.91 | -0.0974 | -1.74 (inactive)
5 | CC=CC(O)C1C=CC2C(=O)N(C)C(=O)C2N1NC(=O)OC(C)(C)C (stereo not given) | 0.831 | 0.347 | -0.116 | 0.516 | 0.767 | 0.812 | -0.559 | 0.0938 | 0.838 | -0.645 (inactive)
6 | CC(C)(C)OC(=O)CC[C@]1(C(=O)N2CCOCC2)N=C(c2ccc(OCCCO)cc2)O[C@H]1c1ccccc1CN=[N+]=[N-] | 0.442 | 1.29 | 0.527 | 0.979 | 1.42 | 1.39 | -0.423 | 0.23 | 1.19 | -1.15 (inactive)
7 | COCCOC(=O)N1C(=O)[C@@]2(c3cc(C#CCCO)ccc31)[C@H](C(=O)N1CCN(c3ncccn3)CC1)[C@H]1C(=O)O[C@H](c3ccccc3)[C@H](c3ccccc3)N1[C@@H]2c1ccc(O)cc1 | 2.17 | 1.22 | 1.19 | 0.928 | 0.577 | 0.088 | 1.35 | 0.413 | 0.613 | -0.979 (inactive)
8 | CCOC(=O)C1=C[C@@H](C(C)(C)C)N(S(=O)(=O)c2ccc(C)cc2)[C@H]1c1ccccc1Cl | 1.31 | 1.2 | 0.393 | 0.776 | 0.953 | 0.119 | 3.94 | 0.386 | 1.18 | 0.927 (inactive)
9 | CCOC(=O)C1=CC[C@@H](c2ccccc2)N(S(=O)(=O)c2ccc(C)cc2)[C@H]1C#N | 0.806 | 1.2 | 0.721 | 0.986 | -0.33 | -0.162 | -0.604 | -0.565 | 0.517 | -0.227 (inactive)
10 | CCOC(=O)C[C@H]1[C@H](OC(=O)c2cc3ccccc3oc2=O)[C@@H](NC(=O)C2CCCCC2)c2cc(OCCCO)ccc2N1C(=O)Cc1ccc(OC)cc1 | 0.737 | 0.122 | -0.207 | 0.231 | 0.722 | 0.188 | 0.0812 | 0.646 | 0.507 | 0.696 (inactive)
11 | COCCOC(=O)N1C(=O)[C@@]2(c3cc(C#CC4(O)CCCCCC4)ccc31)[C@H](c1ccc(OCCO)cc1)N1[C@H](c3ccccc3)[C@H](c3ccccc3)OC(=O)[C@H]1[C@@H]2C(=O)N1CCCCCCC1 | 0.459 | 1.21 | 0.175 | 0.95 | 1.39 | 1.47 | -1.31 | 1.16 | 1.32 | -1.34 (inactive)
12 | CN1C(=O)C2C(C1=O)C1C=C(c3ccc(CO)cc3)C2C(c2cccs2)N1C (stereo not given) | 0.495 | 0.157 | 0.0955 | 0.783 | -0.0613 | -0.25 | -0.0324 | -0.295 | 0.742 | -0.836 (inactive)
13 | C=C(COC)/C(=C/C[C@@H](OC(C)=O)c1ccccc1OCCO)c1cc(C(=O)OC)ccc1OC | 2.21 | 0.461 | -0.102 | -0.325 | 0.569 | 0.36 | 1.75 | 0.624 | 0.344 | -1.47 (inactive)
14 | CCOC(=O)C[C@H]1[C@H](OC(=O)c2ccc(-c3ccccc3)cc2)[C@@H](NC(=O)CC(C)C)c2cc(OCCCO)ccc2N1C(=O)Cc1ccc(OC)cc1 | -0.283 | 0.686 | 0.0381 | 0.54 | -0.195 | 0.0007 | 0.598 | -0.276 | 0.535 | 0.491 (inactive)
15 | COCCOC(=O)N1C(=O)[C@@]2(c3ccccc31)[C@H](c1ccc(OCCO)cc1)N1[C@H](c3ccccc3)[C@H](c3ccccc3)OC(=O)[C@H]1[C@@H]2C(=O)N1CCN(c2ncccn2)CC1 | 0.46 | 1.2 | 0.929 | 0.869 | 1.43 | 1.69 | -1.03 | 1.37 | 1.04 | -0.135 (inactive)
16 | CCOC(=O)C1=C(C(=O)OCC)N(S(=O)(=O)CC[Si](C)(C)C)[C@H](c2ccccc2)CC1 | 0.171 | 1.17 | -0.069 | 0.837 | 0.761 | -0.0502 | 2.54 | 0.566 | 1.1 | 1.01 (inactive)
